Results as given in PubChem BioAssay AID628 (Vanderbilt High Throughput Screening Facility, 2007).
Among all 64,000 compounds or so, about 2,200 (3.4%) were called active. This is one part of a sample in which actives are shown more often than they occur.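 The calls were made as follows: active = calcium fluorescence response, raw or row-and-column corrected B-score, differing from the plate sample mean either way at a set confidence level, mostly lower; inactive = the rest.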

biological target: Muscarinic acetylcholine receptor M1 (Rattus norvegicus) (UniProt P08482); assay: antagonists of rat M1 muscarinic receptor (AID 628); conditions: CHO-M1 cells, Fluo-4 calcium, ACh EC80 antagonist mode; at 10 µM; stronger effect = lower value
Sequence (P08482 whole entry, looked up): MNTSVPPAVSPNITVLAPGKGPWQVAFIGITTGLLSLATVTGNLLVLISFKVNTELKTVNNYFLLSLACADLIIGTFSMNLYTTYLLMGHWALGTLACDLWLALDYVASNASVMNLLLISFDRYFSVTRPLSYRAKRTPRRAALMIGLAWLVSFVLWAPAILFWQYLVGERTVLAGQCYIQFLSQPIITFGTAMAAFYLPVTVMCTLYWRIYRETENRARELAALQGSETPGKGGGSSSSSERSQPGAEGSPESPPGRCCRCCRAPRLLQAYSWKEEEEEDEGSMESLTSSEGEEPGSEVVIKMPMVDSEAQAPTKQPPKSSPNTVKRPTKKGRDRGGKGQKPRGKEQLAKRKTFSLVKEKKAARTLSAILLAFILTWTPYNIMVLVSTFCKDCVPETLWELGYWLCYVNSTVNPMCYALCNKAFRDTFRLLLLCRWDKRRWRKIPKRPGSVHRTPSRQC

Compound | B-score
c1ccc2c(c1)OCC(CNc1ncnc3nc[nH]c13)O2 (stereo not given) | -5.49 (active)
O=C(c1ccco1)N1CCN=C1SCc1cccc(Cl)c1 | -2.85 (active)
COc1ccc(N2CCN(Cc3cc(=O)oc4ccc5ccccc5c34)CC2)cc1 | 0.836 (inactive)
CC(=O)Oc1cc2c(C(=O)NCCN3CCOCC3)c(C)oc2c2ccccc12 | -0.671 (inactive)
COc1ccc2oc(=O)c(C(=O)N3CCN(c4ccccc4F)CC3)cc2c1 | 0.203 (inactive)
CC(C)OCCCNc1ncnc2c1[nH]c1ccc(F)cc12 | -5.34 (active)
COc1ccc(S(=O)(=O)Nc2ccc3c(c2)OCO3)cc1Cl | -4.67 (active)
Cc1cc(C(=O)COC(=O)c2cccs2)c(C)n1-c1c(C)n(C)n(-c2ccccc2)c1=O | -1.28 (inactive)
Cc1cccc(C)c1NC(=O)CCCSc1nnc(-c2ccco2)n1-c1ccccc1 | 0.509 (inactive)
CN(CC(=O)NC1CCCCC1)S(=O)(=O)c1cccc2cccnc12 | -0.865 (inactive)
OC(COc1ccccc1)Cn1cc(Br)cn1 (stereo not given) | -0.268 (inactive)
COc1cc(-c2noc(C3CCCN(S(=O)(=O)c4cccc(Cl)c4)C3)n2)cc(OC)c1OC (stereo not given) | 0.77 (inactive)
O=S1(=O)CC(NCc2ccccc2)C(Nc2ccc(Cl)cc2)C1 (stereo not given) | -0.75 (inactive)
N#CC1=C(N)Oc2n[nH]c(CSc3ccccc3)c2C12C(=O)Nc1ccccc12 (stereo not given) | 2.72 (active)
COc1ccc(C2C(C(=O)Nc3ccccc3OC)=C(C)Nc3nnnn32)c(OC)c1 (stereo not given) | -0.00786 (inactive)
Cc1cccc2cc(CN(Cc3ccc4c(c3)OCO4)Cc3nnnn3C3CCCC3)c(=O)[nH]c12 | -0.601 (inactive)
COc1ccccc1-c1cc(C(=O)NCCCn2ccnc2)no1 | -0.17 (inactive)
C(=N\n1cnnc1)/c1cccnc1 | -0.0308 (inactive)
O=C(CCN1C(=O)c2ccccc2C1=O)Nc1ccncc1 | -0.0156 (inactive)
CCc1ccc(N2CC(C(=O)NC3=NCCS3)CC2=O)cc1 (stereo not given) | -0.382 (inactive)

Compound | B-score
CCCc1[nH]nc2c1C(c1c(C)nn(-c3ccccc3)c1Cl)C(C#N)=C(N)O2 (stereo not given) | -0.557 (inactive)
COc1ccc(-c2noc(CN(C)S(=O)(=O)c3ccc(C)cc3)n2)cc1 | -3.11 (active)
O=C(Nc1nnc(-c2ccc(Cl)cc2)o1)c1ccccc1Br | 0.257 (inactive)
Cc1ccc(S(=O)(=O)C(C#N)c2nc3ccccc3nc2N2CCCC2)cc1C (stereo not given) | 0.0971 (inactive)
CCOc1cc(C)c(Cl)cc1S(=O)(=O)n1nnc2ccccc21 | 0.583 (inactive)
CC(C)c1nnc(NC(=O)C2CCCN2S(=O)(=O)c2ccc(Cl)cc2)s1 (stereo not given) | 0.566 (inactive)
COc1cccc(OCCOc2cccc(/C=N/n3cnnc3)c2)c1 | -2.76 (active)
O=C(Nc1cccc(NC(=O)N2CCN(c3ccccc3)CC2)c1)N1CCN(c2ccccc2)CC1 | -3 (active)
CCOC(=O)N1CCC(NC(=O)CCc2cn(C)c3ccccc23)CC1 | 0.483 (inactive)
O=C(c1cccc(S(=O)(=O)N2CCOCC2)c1)N1CCOCC1 | 0.238 (inactive)
Cc1coc2c(O)cc3c(c12)OC1(N2CCCCC2)C(=O)NCCCC31 (stereo not given) | 0.313 (inactive)
Cc1ccc(-c2noc(CCC(=O)Nc3ccccc3N3CCN(C)CC3)n2)cc1 | -3.17 (active)
C=CCNC(=O)C12CC3CC(C1)CC(C(=O)NCC=C)(C3)C2 | 0.561 (inactive)
Cc1ccc(S(=O)(=O)N2CCC(C(=O)N[C@@H](C)C(=O)NCc3ccccc3)CC2)cc1 | 0.328 (inactive)
Cc1cc2cc(CN(Cc3cccs3)Cc3nnnn3CC3CCCO3)c(=O)[nH]c2cc1C (stereo not given) | -0.714 (inactive)
COC(=O)C1=CN(C)C=C(C(=O)OC)C1c1ccc(Cl)cc1Cl | 1.15 (inactive)
Cc1c(CN2CCC(C)CC2)c(=O)n(-c2ccccc2)n1C | 0.549 (inactive)
CN(C)CCOC(=O)C(c1ccccc1)C1(O)CCCC1 (stereo not given) | -11.9 (active)
Cc1ccc(C)c(N2CCN(S(=O)(=O)c3ccc4c(c3)oc(=O)n4C)CC2)c1 | 0.182 (inactive)
CCOC(=O)c1c(C)[nH]c(C(=O)NCc2ccccc2OC)c1C | -0.312 (inactive)

Compound | B-score
COc1ccc(CSc2nc(N3CCOCC3)c3c(c2C#N)CC(C)(C)OC3)cc1 | 0.045 (inactive)
O=C(CSc1nc2[nH]ncc2c(=O)n1-c1ccccc1)N1CCCc2ccccc21 | 0.281 (inactive)
Nc1nnc(SCCN2C(=O)c3ccccc3S2(=O)=O)s1 | 2.64 (active)
C=CCSc1nc2ccccc2[nH]1 | -3.2 (active)
Cc1ccc(NC(=O)C2CC(c3ccc(F)cc3)=NO2)cc1 (stereo not given) | 0.326 (inactive)
CCN(CCCCOC(=O)c1ccc(OC)c(OC)c1)C(C)Cc1ccc(OC)cc1 (stereo not given) | -14.7 (active)
Cc1cc(=O)n2nc(N3CCCC(C(=O)N4CCN(C)CC4)C3)sc2n1 (stereo not given) | -0.192 (inactive)
Cc1ccc(-c2noc(CN3CCN(Cc4ccccc4)CC3)n2)cc1 | -0.779 (inactive)
CCc1ccccc1N(CC(=O)NCCSCc1ccco1)S(C)(=O)=O | 0.00624 (inactive)
COc1ccc(-c2nc3n(c2Br)CCC3)cc1 | 0.807 (inactive)
CSC1=NCCN1C(=O)c1ccc(S(=O)(=O)N2CCOCC2)cc1 | -0.648 (inactive)
O=C(CSc1nc2ccccc2[nH]1)c1cccs1 | 0.722 (inactive)
Cc1ccc(C(=O)NC2CCN(C(=O)N3CCOCC3)CC2)cc1 | -0.472 (inactive)
Cc1ncc(CC(=O)n2cc(C(=O)c3cc(Cl)ccc3O)cn2)s1 | -0.173 (inactive)
COc1ccccc1N=C1SC(C)CN1C(=O)C1CCC1 (stereo not given) | 0.0033 (inactive)
Cc1ccc(-n2nc3c(c2NC(=O)CCC2CCCCC2)CS(=O)C3)cc1 (stereo not given) | 0.299 (inactive)
Cc1ccc(C)c(N(CC(=O)NCc2ccco2)C(=O)CCC(=O)Nc2ccccn2)c1 | 0.211 (inactive)
COc1ccc(S(=O)(=O)Nc2c(C)n(C)n(-c3ccccc3)c2=O)cc1 | 2.26 (active)
Brc1ccc(Nc2c3c(nc4ncnn24)CCC3)cc1 | 0.669 (inactive)
COCCNc1nc(-n2nc(C)cc2C)nc2sc3c(c12)CCCC3 | -0.584 (inactive)
